Source: the supplement of paper PMC12636033
± gives the standard deviation of the averaged measurements. In all, about 33,000 sequences were measured (“E-score (rank enrichment, -0.5 to 0.5)”: median about -0.0075, highest 2% from about 0.23 on). For the sample, the highest values were picked, then their nearest neighbours and some sequences at random.

These sequences were tested on WT Max(13-93) synthetic (M65Nle) (assay: PBM 8-mer E-score (E-score (rank enrichment, -0.5 to 0.5)); higher = stronger preferential binding).
Description: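 Protein binding microarray (universal PBM chip covering all 10-mers in fixed probe flanks) with chemically synthesized human Max(13-93) bHLH-LZ analogs (not full-length Max) bearing noncanonical residues (hArg, Tha, Aib, Nle at 65) and aromatic Cys staples. Read-out per 8-mer (and its reverse complement): E-score (rank-based enrichment, -0.5 to 0.5) and Z-score of median probe intensity.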

ACATGCTC and ACATGCCT are within error of each other in “PBM 8-mer E-score” value: 0.272 ± 0.0055 for the first, 0.219 ± 0.077 for the second.

First: AGTCTGGC
Second: GTAGCACA
The “PBM 8-mer E-score” value of the first is lower: -0.226 ± 0.12 for the first, -0.0865 ± 0.011 for the second.

Compared with TGAAGTAA, GAAAGTAA is higher in “PBM 8-mer E-score” value: 0.119 ± 0.0048 for the first, 0.267 ± 0.032 for the second.

GGAAGTAA and AAAAGTAT are within error of each other in “PBM 8-mer E-score” value: 0.238 ± 0.048 for the first, 0.237 ± 0.021 for the second.

CAAAGTAA and TAAAGTAA are within error of each other in “PBM 8-mer E-score” value: 0.0802 ± 0.022 for the first, 0.05 ± 0.016 for the second.

AGAAGTAA and AAAAGTAA are within error of each other in “PBM 8-mer E-score” value: 0.154 ± 0.0017 for the first, 0.157 ± 0.0098 for the second.

Compared with AAAAGTAC, GCCAATCA is lower in “PBM 8-mer E-score” value: 0.155 ± 0.029 for the first, 0.0501 ± 0.062 for the second.

First: TAATCGAA
Second: CCGAAAGA
The “PBM 8-mer E-score” value of the first is higher: 0.0693 ± 0.0042 for the first, -0.0212 ± 0.033 for the second.

Compared with CCCGGGCA, AGGGAGTC is higher in “PBM 8-mer E-score” value: -0.273 ± 0.045 for the first, -0.0877 ± 0.012 for the second.

CATCGGAA and AAGTTGGG are within error of each other in “PBM 8-mer E-score” value: -0.106 ± 0.077 for the first, -0.0303 ± 0.066 for the second.

ATGCACAA and ATGCACAC are within error of each other in “PBM 8-mer E-score” value: 0.14 ± 0.051 for the first, 0.239 ± 0.079 for the second.

ATGCACAG and ATGCACGA are within error of each other in “PBM 8-mer E-score” value: 0.108 ± 0.0019 for the first, 0.172 ± 0.088 for the second.

Going from CTGCACGC to ATGCACGC, the “PBM 8-mer E-score” value rises from 0.167 ± 0.037 to 0.26 ± 0.026.

First: ACCTAGCT
Second: ACAATCAC
The “PBM 8-mer E-score” value of the first is lower: -0.036 ± 0.038 for the first, 0.28 ± 0.016 for the second.

Compared with GCAATCAC, CCAATCAC is higher in “PBM 8-mer E-score” value: 0.0355 ± 0.036 for the first, 0.158 ± 0.025 for the second.

Going from AACCAAGA to AGGGGGGG, the “PBM 8-mer E-score” value falls from 0.113 ± 0.036 to -0.162 ± 0.1.

First: TCAAATCA
Second: CACAACAC
The “PBM 8-mer E-score” value of the first is lower: 0.0295 ± 0.016 for the first, 0.162 ± 0.014 for the second.

Compared with GACAACAC, TACAACAA is higher in “PBM 8-mer E-score” value: 0.025 ± 0.0086 for the first, 0.245 ± 0.075 for the second.

AACAACAC and CACAACAA are within error of each other in “PBM 8-mer E-score” value: 0.248 ± 0.025 for the first, 0.17 ± 0.053 for the second.

First: AACAACAA
Second: AGCCGCTC
The “PBM 8-mer E-score” value of the first is higher: 0.222 ± 0.06 for the first, -0.0773 ± 0.005 for the second.

First: AGGCACAC
Second: TATTAGCA
The “PBM 8-mer E-score” value of the first is lower: -0.00413 ± 0.014 for the first, 0.103 ± 0.035 for the second.

CCCCTCCA and AGTAACAT are within error of each other in “PBM 8-mer E-score” value: 0.186 ± 0.16 for the first, 0.165 ± 0.019 for the second.

Compared with ACATAATA, CTAATATA is lower in “PBM 8-mer E-score” value: 0.288 ± 0.01 for the first, 0.203 ± 0.012 for the second.

Going from GTATAATA to ATATAATA, the “PBM 8-mer E-score” value rises from 0.194 ± 0.011 to 0.256 ± 0.035.

ACATAATC and ATAATACG are within error of each other in “PBM 8-mer E-score” value: 0.111 ± 0.029 for the first, 0.179 ± 0.092 for the second.

ATAATATA and ATAATATG are within error of each other in “PBM 8-mer E-score” value: 0.262 ± 0.069 for the first, 0.2169 ± 0.00097 for the second.

Compared with CTATAATA, ATAATACA is higher in “PBM 8-mer E-score” value: 0.125 ± 0.03 for the first, 0.265 ± 0.036 for the second.

GCATAATA and ATAATACC are within error of each other in “PBM 8-mer E-score” value: 0.195 ± 0.12 for the first, 0.203 ± 0.026 for the second.

Compared with AGCACAAT, ATCGGCCA is lower in “PBM 8-mer E-score” value: 0.0982 ± 0.029 for the first, -0.199 ± 0.054 for the second.

AAGATGAA and AGTTCCTA are within error of each other in “PBM 8-mer E-score” value: 0.0673 ± 0.0063 for the first, -0.0137 ± 0.1 for the second.

Compared with CATTCCGA, CGCTCCAG is lower in “PBM 8-mer E-score” value: 0.0189 ± 0.04 for the first, -0.224 ± 0.12 for the second.

Compared with ATACTCCC, AGCGATAA is lower in “PBM 8-mer E-score” value: 0.0233 ± 0.061 for the first, -0.115 ± 0.023 for the second.

AAACCAGC and CTGAAGGA are within error of each other in “PBM 8-mer E-score” value: -0.182 ± 0.12 for the first, -0.0478 ± 0.038 for the second.

AACAAGAT and AACAAAAA are within error of each other in “PBM 8-mer E-score” value: 0.11 ± 0.095 for the first, 0.113 ± 0.021 for the second.

Going from AACAAAAT to TACAAATA, the “PBM 8-mer E-score” value falls from 0.301 ± 0.016 to 0.154 ± 0.042.

First: AACAAGTA
Second: AACAAATA
The “PBM 8-mer E-score” value of the first is lower: 0.0942 ± 0.0044 for the first, 0.235 ± 0.039 for the second.

Going from AATCTACG to AAAGTACG, the “PBM 8-mer E-score” value rises from -0.0669 ± 0.058 to 0.0681 ± 0.065.

Compared with CAGCACCA, CCATTAGA is lower in “PBM 8-mer E-score” value: -0.0907 ± 0.0017 for the first, -0.222 ± 0.029 for the second.

ATAGAAAA and CATTAATA are within error of each other in “PBM 8-mer E-score” value: 0.134 ± 0.016 for the first, 0.119 ± 0.11 for the second.

AATTAAAT and AATTAAAG are within error of each other in “PBM 8-mer E-score” value: 0.253 ± 0.024 for the first, 0.184 ± 0.068 for the second.

Compared with AATTAAGC, AATTAATA is higher in “PBM 8-mer E-score” value: 0.0692 ± 0.079 for the first, 0.243 ± 0.094 for the second.

Compared with GATTAATA, GATTAAGA is lower in “PBM 8-mer E-score” value: 0.266 ± 0.022 for the first, 0.182 ± 0.054 for the second.

AATTAAAC and ACTTAATA are within error of each other in “PBM 8-mer E-score” value: 0.218 ± 0.018 for the first, 0.21 ± 0.015 for the second.

Going from TATTAATA to ATTTAATA, the “PBM 8-mer E-score” value rises from 0.19 ± 0.021 to 0.23 ± 0.013.

In the case of AATTAAGA, the “PBM 8-mer E-score” value is reported as 0.241 ± 0.057.
